Sampled rows, rich in hits. Any-hit rate of the full collection: about 1.4%.
Mtb MbtI inh: inhibitors of Mycobacterium tuberculosis siderophore enzyme MbtI; purified MbtI enzyme, fluorescence intensity read-out; inhibition, % (no concentration beside the values); 100,000 compounds, 0.89% hits; in the data active = inhibition mostly above about 56%, no sharp cut-off; inactive = mostly below about 77%
Mtb MenB inh: inhibitors of Mycobacterium tuberculosis MenB enzyme; 100,000 compounds, 0.43% hits; MenB enzyme assay, absorbance read-out; AID 540299; P9WNP5; inhibition, % (test concentration not listed); in the data active = inhibition above about 21%, passing the limit was not always enough
Target sequence (P9WNP5 whole entry, looked up): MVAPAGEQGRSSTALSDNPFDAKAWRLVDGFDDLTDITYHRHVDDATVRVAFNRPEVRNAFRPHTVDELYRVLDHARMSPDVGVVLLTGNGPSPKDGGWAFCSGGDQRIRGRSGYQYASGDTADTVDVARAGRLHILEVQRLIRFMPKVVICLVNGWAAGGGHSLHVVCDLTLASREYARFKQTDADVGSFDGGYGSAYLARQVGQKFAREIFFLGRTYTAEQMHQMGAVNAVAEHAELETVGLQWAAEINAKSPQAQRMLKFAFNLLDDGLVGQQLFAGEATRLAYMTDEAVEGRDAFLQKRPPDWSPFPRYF
Polio RdRp inh: inhibitors of poliovirus RNA polymerase binding and polymerization | P03300 | poliovirus polymerase elongation, fluorescence polarization; active compounds read low | % elongation, % (compound at 16.7 µg/mL) | 150,000 compounds, 0.66% hits; in the data active = % elongation below about 90%
Each line names hits and unclear results; the compound was inactive in the other large screens; ! = not confirmed by another sample.

CCn1c(SCCC#N)nnc1-c1ccncc1	Mtb MenB inh 30.7
CCC(CC)C(=O)Nc1ccc2nc(SCC(=O)N3CCc4ccccc43)sc2c1	none (no result: Mtb MbtI inh, Mtb MenB inh)
Cc1cccc(NC(=S)N2CCCCC2C(N)=O)c1 (stereo not drawn)	Mtb MbtI inh 58
CCCCn1c2ccccc2n2cc(C(C)(C)C)nc12	none (no result: Mtb MbtI inh)
CN1C(=O)C2C=CC=CC2NC1=S (stereo not drawn)	Polio RdRp inh 87
O=C1C=CC(=O)N1C1CC1	Mtb MbtI inh 91.5
O=C(N/N=C/c1ccco1)c1ccc(CN2c3cccc4cccc(c34)S2(=O)=O)cc1	none
CCOC(=O)C(Nc1cccc(F)c1)c1ccccc1 (stereo not drawn)	none (no result: Mtb MenB inh, Polio RdRp inh)
COc1ccc(S(=O)(=O)C(F)(F)F)cc1NC(C)=O	none (no result: Mtb MenB inh)
Cc1cc(C)c(NC(=O)CSc2nc(=O)n(Cc3ccco3)c3c2CCC3)c(C)c1	none (no result: Mtb MbtI inh, Mtb MenB inh)
COC(=O)C1CCN(C(=O)Cc2ccc(C)cc2)CC1	Polio RdRp inh 83
CCCn1c(SCC(=O)c2cccs2)n[nH]c1=O	Mtb MbtI inh 64 (no result: Polio RdRp inh)
CNS(=O)(=O)c1cccc(C(=O)OCC(=O)C(C)(C)C)c1	none
Cc1ccccc1Nc1nc(N)nc(CN(C)S(=O)(=O)c2cccs2)n1	none
O=c1oc(Cl)c(Cl)c2ccccc12	Polio RdRp inh 90!
Cc1ccc(NC(=O)c2cc(C)on2)cc1	none
O=C(Cc1c(F)cccc1Cl)NCCCn1ccnc1	Mtb MenB inh 40
Cc1cccc(-n2c(O)c(C3=c4ccccc4=NC3=O)sc2=S)c1	none
O=C(N1CCOCC1)N1CCN(c2ccccc2)CC1	Mtb MenB inh 36
CCn1c(C)nc2cc(OC)ccc21	none (no result: Mtb MenB inh)
N#Cc1ccc(C(CO)CO)nc1	none
CCC(=O)Nc1cccc(C)c1	none
COc1ccc(N2C(=O)/C(=C\c3ccco3)N=C2SCC(=O)/C(C#N)=C(\C)N)cc1Cl	none
S=c1nn[nH]n1CCc1ccc(Cl)cc1	none
CCn1c(SCC#N)nnc1-c1cccc(C)c1	none
O=C(OCCCCN1C(=O)c2ccccc2C1=O)c1ccc(-n2cnnn2)cc1	none (no result: Polio RdRp inh)
c1ccc(CCC2CCCCN2)cc1 (stereo not drawn)	none
Cc1cc(=O)[nH]c2c(C)c(Cl)ccc12	Mtb MenB inh 29
Cc1ccc(O)c(C(=O)c2cnn(-c3nc(C)cc(=O)[nH]3)c2)c1	none
O=C(NCC1CCCO1)C1CCN(Cc2ccccc2O)CC1 (stereo not drawn)	none
O=C(O)CNc1nc(C(F)(F)F)nc2c1cnn2Cc1ccccc1	none
O=C(O)c1cccc(Oc2ccccc2)c1	none (no result: Mtb MenB inh)
CC(C)COC(=O)C(C)Oc1ccc2c3c(c(=O)oc2c1)CCC3 (stereo not drawn)	none
COCc1nnc(NC(=O)Cc2ccccc2)s1	none (no result: Mtb MbtI inh)
CCCc1cc(C(=O)O)n(C)n1	none (no result: Mtb MenB inh, Polio RdRp inh)
CSc1nc2ccccc2n1CC(=O)N1CCN(c2ccccc2)CC1	none (no result: Polio RdRp inh)
CC(=O)OC(OC(C)=O)C12C=CC(O1)C1C(=O)N(c3ccccc3-c3ccccc3)C(=O)C12 (stereo not drawn)	Mtb MbtI inh 90.3
CCn1c(C2CC2)n[nH]c1=S	Mtb MbtI inh 87.1 (no result: Polio RdRp inh)
Nc1c(C(=O)Nc2ccccc2)nnn1Cc1ccccc1	none
CC(=O)NCc1ccc(C(=O)CSc2nc3ccccc3n2-c2ccccc2)s1	none
COc1ccc(C(=O)OCC(=O)c2ccc3[nH]c(=O)[nH]c3c2)c(OC)c1	Polio RdRp inh 88
CCC(=O)C1(Sc2nc3ccccc3[nH]2)CC(C)(C)OC1=O (stereo not drawn)	Mtb MbtI inh 102
NC(=O)COC(=O)c1cccc(S(=O)(=O)N2CCc3ccccc3C2)c1	none
CCOC(=O)c1s/c(=N\C(=S)NC(=O)CN2C(=O)CCC2=O)n(C)c1C	none
COc1ccc(Br)cc1CN(C)C(C)C(=O)Nc1ccc2c(c1)OCO2 (stereo not drawn)	none
CC(C)=CCCC1(C)OC(=O)NC1(C)O (stereo not drawn)	none (no result: Mtb MenB inh, Polio RdRp inh)
CCC(C)(C)C(=O)Nc1nnc(COC)s1	Mtb MenB inh 33
C=CCNC(=O)C(C)N1CCN(C)CC1 (stereo not drawn)	none
O=C(CSc1nncc(=O)[nH]1)Nc1cccc(Cl)c1	Mtb MbtI inh 73
O=S1(=O)CCC(NC(=S)S)C1 (stereo not drawn)	Mtb MbtI inh 95.6 (no result: Mtb MenB inh)
O=C1C=CC(=O)N1c1ccccc1Br	Mtb MbtI inh 99 (no result: Mtb MenB inh)
O=C(Cc1ccccc1)c1ccc2c(c1)OCO2	none (no result: Mtb MbtI inh)
COc1ccc(-c2cn3c(n2)CCC3)cc1	none (no result: Mtb MenB inh)
CN(C(=O)Cn1ncc2c([nH]c3ccccc32)c1=O)c1ccccc1	none
CCC(C)NC(=O)CCn1c(=O)sc2ccccc21 (stereo not drawn)	none
CCc1noc(C)c1C(=O)OCC(=O)c1ccc2ccccc2c1	none
CCN(CC)C(=O)c1ccc(NC(=O)Cc2c[nH]c3ccccc23)cc1	none
COC(=O)c1cc(N2C(=O)C3C4C=CC(C)(O4)C3C2=O)ccc1Cl (stereo not drawn)	Mtb MbtI inh 81
FC(F)(F)c1cc(-c2ccc3c(c2)OCO3)nc(=S)[nH]1	Mtb MenB inh 34
CS(=O)(=O)N1Cc2ccccc2CC1C(=O)OCC(=O)Nc1ccc(OC(F)(F)F)cc1 (stereo not drawn)	none
CCc1ccc(NC(=O)C(C)OC(=O)c2cnc(Cl)c(Cl)c2)cc1 (stereo not drawn)	none (no result: Mtb MenB inh)
Cc1ccc(NC(=O)CN(C)C(=O)/C=C/c2ccco2)cc1	none
CCC1NCCc2sccc21 (stereo not drawn)	none
CCN(CC)c1ccc(NC(C)=O)c(C)c1	none
Cc1cccc(NC(=O)Cn2cc(CO)c3ccccc32)c1	none
N#CCOC(=O)c1cc(=O)c2ccccc2o1	Polio RdRp inh 74.0
Cc1nnc(NCc2ccco2)s1	none
O=C1N=c2ccccc2=C1c1c(O)n(-c2cccc(F)c2)[nH]c1=O	Mtb MbtI inh 88.0
CCOC(=O)Nc1ccc2c(COC(=O)[C@H](C)NC(=O)c3ccco3)cc(=O)oc2c1	none
CN1CCN(C(=S)c2cccc(OCc3ccccc3)c2)CC1	none
O=C(N1CCOCC1)N1CCN(c2ccccc2F)CC1	none
CCCN1CCC(NC2CCN(Cc3ccccc3)CC2)CC1	none (no result: Mtb MbtI inh)
O=c1[nH]c2cc3c(cc2[nH]1)OCCO3	Mtb MenB inh 37
CC(C)CSc1nsc2nc(=O)c(C=C3C=CC(=O)C=C3)c(N)n12	none
Cc1noc(C)c1CSc1ccccc1C(=O)OC(C)C(=O)N1CCOCC1 (stereo not drawn)	none
C1CCCC(NCCCN2CCOCC2)CC1	none
c1ccc2[nH]c(SCc3nc4ccccc4o3)nc2c1	none
CC(=O)NC12CC3CC(C1)CC(C(=O)N1CCN(Cc4ccccc4)CC1)(C3)C2	none
Cc1sc2ncnc(N)c2c1C	Polio RdRp inh 67
COc1ccccc1C(=O)Nc1ccc(-c2nc3ccccc3o2)cc1	none
Nc1ccccc1N1C(=O)c2ccccc2C1=O	none (no result: Mtb MbtI inh)
COC(=O)c1c(-c2cccs2)csc1NC(=O)COc1c(C)ccc(C)c1C	Polio RdRp inh 62 (no result: Mtb MbtI inh, Mtb MenB inh)
O=C(COC(=O)C1CCCCC1)c1cccc2ccccc12	none (no result: Mtb MenB inh)
O=C(Sc1ccc(C(F)(F)F)cn1)c1csc(C2COc3ccccc3O2)n1 (stereo not drawn)	Mtb MbtI inh 71
Clc1nnc(-c2ccccc2)c(-c2ccccc2)n1	none
O=C(O)C(C(=O)/C=C/c1ccccc1)=C1SCS1	Mtb MbtI inh 89
Fc1cccc2c1CNC(=S)N2	Mtb MbtI inh 82
S=c1[nH]nc(-c2ccncc2)n1-c1ccc2c(c1)OCO2	Mtb MbtI inh 62.3
Cc1ccc(S(=O)(=O)/N=C2\C=C(Sc3ncn[nH]3)C(=O)c3ccccc32)cc1	Mtb MbtI inh 86
O=C1Nc2ccccc2C(=O)C1(O)O	Mtb MenB inh 43
